# Laboratory results: PubChem BioAssay (NCATS)
# Records with an inconclusive call do not appear. A call without a number means that no potency is given here. Active and inactive are the calls of the source. Unless noted, calls follow the shape of the dose curve; as a rule, active = well fitted curve in the direction sought with a large enough effect; inconclusive = small, poorly fitted or top-dose-only effect, or another doubt; inactive = no such curve, though single readings can be large; an effect the other way counts as inactive or inconclusive.
# Columns and labels:
# [1] = target: Cytochrome P450 3A4 (Homo sapiens) (UniProt P08684); assay: qHTS Assay for Inhibitors and Substrates of Cytochrome P450 3A4 (AID 884); also: nearly all actives have a fitted effect of over 50% in size
# Chain of Cytochrome P450 3A4 (Homo sapiens) (P08684 whole entry, looked up): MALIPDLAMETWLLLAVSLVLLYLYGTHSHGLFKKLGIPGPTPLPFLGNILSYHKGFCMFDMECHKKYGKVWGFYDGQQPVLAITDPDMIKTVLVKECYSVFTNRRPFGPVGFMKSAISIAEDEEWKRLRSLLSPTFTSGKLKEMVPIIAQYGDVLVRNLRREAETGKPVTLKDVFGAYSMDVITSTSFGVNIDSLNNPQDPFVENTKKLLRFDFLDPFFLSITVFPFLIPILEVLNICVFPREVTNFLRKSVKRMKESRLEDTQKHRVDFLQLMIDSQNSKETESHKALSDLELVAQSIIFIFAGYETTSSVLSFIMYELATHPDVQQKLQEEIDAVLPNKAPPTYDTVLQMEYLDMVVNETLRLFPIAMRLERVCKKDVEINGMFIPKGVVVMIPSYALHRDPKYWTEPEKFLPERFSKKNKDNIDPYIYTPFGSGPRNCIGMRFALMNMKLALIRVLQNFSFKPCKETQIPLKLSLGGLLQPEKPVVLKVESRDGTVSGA
# Procedure, shortened: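 Luminescent readout of luciferin produced by CYP3A4 (20 nM) dealkylation of Luciferin-PPXE, 25 uM (its KM). NADPH-driven reaction ran 60 min at RT after 10 min compound preincubation; data scaled to 57 uM ketoconazole as 100% inhibition.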
# [2] = Confirmation and Secondary Assay for Modulators of Hemoglobin Beta Chain Splicing at IVS2 654 locus (AID 910);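 also: HeLa cells stably carrying EGFP split by mutant beta-globin IVS2-654 intron; per-well total GFP intensity by laser scanning cytometry after 2-day treatment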
# Procedure, shortened: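 Readout: per-well total peak green fluorescence (488 nm ex, 500–520 nm em) from objects 5–250 µm, reflecting correct splicing of an EGFP-654 reporter. Compounds were applied for 2 days at 37 °C to overnight-plated HeLa EGFP-654 cells; controls were DMSO and 500 nM IVS2-654 PNA.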
# [3] = Confirmation and Secondary Assay for Modulators of Hemoglobin Beta Chain Splicing at IVS2 705 locus (AID 930);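 also: HeLa cells stably expressing the EGFP-705 splicing reporter; GFP fluorescence per well restored by corrected splicing of the IVS2-705 intron in EGFP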
# Procedure, shortened: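 First, HeLa EGFP-705 cells are seeded at 500/well in Optimem with 2% FCS and left overnight. Next, compound or DMSO is added for 2 days. Finally wells are laser-scanned and total peak GFP intensity scored.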
# [4] = qHTS Assay for Lipid Storage Modulators (AID 1519; calls by dose curve); settings: Drosophila S3 cells, BODIPY lipid droplet/cell ratio, laser cytometry, cells loaded with oleic acid
# Procedure, shortened: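 Cells seeded at 5,000 per well were treated with compounds over a concentration series and loaded with oleic acid (400 uM, as added). Lipid droplet fluorescence (488 nm excitation, 500-530 nm channel) was read by laser-scanning cytometry and normalized to 20 uM Triacsin C.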
# [5] = target: ATP-dependent 6-phosphofructokinase (Trypanosoma brucei brucei) (UniProt O15648); assay: qHTS Assay to Find Inhibitors of T. brucei phosphofructokinase: hit validation (AID 492961);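 also: luminescence reports ADP formed as PFK phosphorylates fructose-6-phosphate with ATP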
# Chain of ATP-dependent 6-phosphofructokinase (Trypanosoma brucei brucei) (O15648 whole entry, looked up): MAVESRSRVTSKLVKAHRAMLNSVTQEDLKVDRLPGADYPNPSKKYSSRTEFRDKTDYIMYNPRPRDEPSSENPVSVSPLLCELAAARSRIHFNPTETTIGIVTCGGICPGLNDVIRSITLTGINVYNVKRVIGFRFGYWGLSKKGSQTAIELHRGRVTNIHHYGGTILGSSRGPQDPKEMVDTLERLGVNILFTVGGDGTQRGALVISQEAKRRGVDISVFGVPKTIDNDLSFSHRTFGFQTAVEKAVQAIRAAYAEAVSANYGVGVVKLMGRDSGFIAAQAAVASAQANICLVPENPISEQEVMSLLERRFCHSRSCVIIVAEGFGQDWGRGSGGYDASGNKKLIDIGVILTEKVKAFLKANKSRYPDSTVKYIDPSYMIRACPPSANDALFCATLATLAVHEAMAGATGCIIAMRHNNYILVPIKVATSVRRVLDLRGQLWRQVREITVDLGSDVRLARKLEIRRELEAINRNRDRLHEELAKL
# Procedure, shortened: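 ADP-Glo luminescence read-out of ADP formed by 1.25 nM PFK from 0.1 mM ATP and 0.5 mM F6P (TEA pH 8.0, 45 min, RT). Compounds titrated; activity normalized to no-enzyme and full-enzyme controls.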
# [6] = target: Ubiquitin carboxyl-terminal hydrolase 1 (Homo sapiens) (UniProt O94782); assay: Inhibitors of USP1/UAF1: Pilot qHTS (AID 504865);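 also: rhodamine fluorescence freed from ubiquitin-rhodamine substrate followed over time; top concentration of the series differs between compounds; nearly all actives have a fitted effect of over 35% in size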
# Chain of Ubiquitin carboxyl-terminal hydrolase 1 (Homo sapiens) (O94782 whole entry, looked up): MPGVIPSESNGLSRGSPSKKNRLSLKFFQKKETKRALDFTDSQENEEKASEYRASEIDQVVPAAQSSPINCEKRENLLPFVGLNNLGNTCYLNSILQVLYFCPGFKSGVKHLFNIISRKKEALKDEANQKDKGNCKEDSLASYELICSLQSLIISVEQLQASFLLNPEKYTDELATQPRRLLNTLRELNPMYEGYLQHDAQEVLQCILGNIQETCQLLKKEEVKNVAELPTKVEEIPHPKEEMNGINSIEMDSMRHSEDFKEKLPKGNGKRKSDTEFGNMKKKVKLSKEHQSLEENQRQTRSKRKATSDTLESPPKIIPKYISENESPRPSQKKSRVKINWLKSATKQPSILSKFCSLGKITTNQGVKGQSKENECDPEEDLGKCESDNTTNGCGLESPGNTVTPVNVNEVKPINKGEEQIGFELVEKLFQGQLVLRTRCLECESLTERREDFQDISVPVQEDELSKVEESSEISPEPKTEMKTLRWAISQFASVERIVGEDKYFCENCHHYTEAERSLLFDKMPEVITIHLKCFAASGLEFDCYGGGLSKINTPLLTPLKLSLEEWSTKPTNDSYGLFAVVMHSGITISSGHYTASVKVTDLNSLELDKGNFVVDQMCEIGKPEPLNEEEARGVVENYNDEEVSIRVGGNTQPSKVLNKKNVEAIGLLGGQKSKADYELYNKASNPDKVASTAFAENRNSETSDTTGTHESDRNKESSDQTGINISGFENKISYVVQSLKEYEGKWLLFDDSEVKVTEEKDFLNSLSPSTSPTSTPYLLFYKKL
# Procedure, shortened: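 Deubiquitinase activity followed as kinetic rhodamine fluorescence release from 150 nM Ub-Rho. 1 nM USP1/UAF1 with compound, after 15 min room-temperature preincubation, in HEPES pH 7.8 buffer containing TCEP, EDTA, BSA and Tween-20.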
# [7] = target: Luciferin 4-monooxygenase (Photinus pyralis) (UniProt P08659); assay: Biochemical firefly luciferase enzyme assay for NPC (AID 624030);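 also: purified P. pyralis luciferase at 10 nM with luciferin and ATP substrate; nearly all actives have a fitted effect of over 70% in size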
# Chain of Luciferin 4-monooxygenase (Photinus pyralis) (P08659 whole entry, looked up): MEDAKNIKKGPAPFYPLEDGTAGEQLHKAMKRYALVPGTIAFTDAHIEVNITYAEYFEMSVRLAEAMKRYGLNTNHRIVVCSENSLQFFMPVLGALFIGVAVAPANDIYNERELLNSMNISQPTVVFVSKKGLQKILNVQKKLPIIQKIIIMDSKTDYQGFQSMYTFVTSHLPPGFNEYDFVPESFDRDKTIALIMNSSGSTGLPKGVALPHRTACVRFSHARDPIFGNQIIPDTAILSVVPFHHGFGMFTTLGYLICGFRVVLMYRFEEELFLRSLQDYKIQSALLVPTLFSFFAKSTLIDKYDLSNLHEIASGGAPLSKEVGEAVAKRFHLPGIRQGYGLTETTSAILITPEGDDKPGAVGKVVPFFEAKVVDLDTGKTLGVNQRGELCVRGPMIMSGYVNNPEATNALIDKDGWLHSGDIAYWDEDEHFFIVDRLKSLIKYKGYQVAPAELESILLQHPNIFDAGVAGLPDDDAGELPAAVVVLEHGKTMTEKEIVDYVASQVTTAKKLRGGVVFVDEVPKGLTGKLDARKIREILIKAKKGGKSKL
# Procedure, shortened: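 Direct inhibition of firefly luciferase enzyme (10 nM final, 50 mM Tris Acetate) assessed by luminescence within 5 minutes. Percent activity scaled between DMSO and PTC124 positive control, with concentration-effect curves classified by fit quality and response.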
# [8] = S16 Schwann cell viability assay (CellTiter-Glo assay) (AID 624031);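 also: native untransfected S16 rat Schwann cells; nearly all actives have a fitted effect of over 70% in size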
# Procedure, shortened: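 Counter-screen for cytotoxicity: parental S16 rat Schwann cells lacking the PMP22 reporters, treated 24 h with compound, viability from cellular ATP by CellTiter-Glo luminescence, normalized to DMSO (0%) and no-cell wells.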
# [9] = S16 Schwann cell PMP22 intronic element firefly luciferase assay (AID 624032); also: nearly all actives have a fitted effect of over 30% in size
# Procedure, shortened: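 Luciferase reporter of PMP22 intronic-element expression in stably transfected S16 rat Schwann cells, read by ONE-Glo luminescence after 24 h compound exposure at 37 C. Activity scaled between DMSO (0%) and positive-control PTC124; concentration-effect curves quality-classified.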
# [10] = qHTS Assay for Identifying Gametocytocidal Compounds (AID 743244);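 also: actives lower the fluorescent signal which means gametocytes are killed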; settings: P. falciparum 3D7 stage III-V gametocytes, alamarBlue, 72 h; max response: stronger effect = lower value
# Procedure, shortened: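 Compounds are pinned into medium, gametocytes (stage III–V, 3D7, 20,000 cells/well) added, and plates held 72 h at 37 °C in 5% CO2. AlamarBlue follows for 24 h before fluorescence reading.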
# [11] = qHTS for Inhibitors of the Functional Ribonucleoprotein Complex (vRNP) of Lassa (LASV) Arenavirus: LASV Primary Screen - GLuc reporter signal (AID 1347082; calls by dose curve; tested in HEK293 reporter line; also: nearly all actives have a fitted effect of over 60% in size)
# [12] = qHTS for Inhibitors of the Functional Ribonucleoprotein Complex (vRNP) of Lassa (LASV) Arenavirus: Viability assay - alamar blue signal for LASV Primary Screen (AID 1347083; calls by dose curve; tested in HEK293 reporter line; also: nearly all actives have a fitted effect of over 80% in size)
# [13] = qHTS for Inhibitors of the Functional Ribonucleoprotein Complex (vRNP) of Lymphocytic Choriomeningitis Arenaviruses (LCMV): Viability assay - alamar blue signal for LCMV Primary Screen (AID 1347085; calls by dose curve; tested in HEK293 reporter line; also: nearly all actives have a fitted effect of over 80% in size)
# [14] = target: Nucleoprotein (Lymphocytic choriomeningitis virus (strain Armstrong)) (UniProt P09992); assay: qHTS for Inhibitors of the Functional Ribonucleoprotein Complex (vRNP) of Lymphocytic Choriomeningitis Arenaviruses (LCMV): LCMV Primary Screen - GLuc reporter signal (AID 1347086; calls by dose curve; also: nearly all actives have a fitted effect of over 70% in size)
# Chain of Nucleoprotein (Lymphocytic choriomeningitis virus (strain Armstrong)) (P09992 whole entry, looked up): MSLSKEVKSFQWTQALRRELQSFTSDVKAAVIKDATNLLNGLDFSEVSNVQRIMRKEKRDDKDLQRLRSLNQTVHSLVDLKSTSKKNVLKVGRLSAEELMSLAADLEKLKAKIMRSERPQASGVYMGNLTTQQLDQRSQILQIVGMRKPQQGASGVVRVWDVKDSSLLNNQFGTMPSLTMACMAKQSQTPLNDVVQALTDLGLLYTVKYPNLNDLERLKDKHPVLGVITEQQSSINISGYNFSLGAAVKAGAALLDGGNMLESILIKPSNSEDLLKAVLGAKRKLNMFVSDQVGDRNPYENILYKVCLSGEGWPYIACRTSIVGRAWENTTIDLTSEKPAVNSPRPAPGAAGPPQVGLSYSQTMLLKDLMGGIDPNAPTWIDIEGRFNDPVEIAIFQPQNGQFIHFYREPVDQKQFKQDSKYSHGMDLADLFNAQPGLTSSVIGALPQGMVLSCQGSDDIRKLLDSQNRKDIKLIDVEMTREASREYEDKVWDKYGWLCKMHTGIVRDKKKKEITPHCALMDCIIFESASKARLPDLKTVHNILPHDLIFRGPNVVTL
# 3D7 = assay: qHTS profiling for inhibitors of Plasmodium falciparum proliferation (AID 504749); also: nearly all actives have a fitted effect of over 60% in size; settings: P. falciparum in erythrocytes, SYBR Green DNA, 72 h; series mostly up to 28.7 µM
# Procedure, shortened: (§1)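 In a 72 h erythrocytic culture (37 C, humidified, 5% CO2) at 2.5% hematocrit and 0.3% starting parasitemia, compounds were tested; SYBR Green I in detergent lysis buffer stained parasite DNA overnight.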
# 7G8 = assay: as above; settings: P. falciparum in erythrocytes, SYBR Green DNA, 72 h; series mostly up to 28.7 µM
# Procedure, shortened: as §1
# AA1029 = assay: as above; settings: P. falciparum in erythrocytes, SYBR Green DNA, 72 h; series mostly up to 28.7 µM
# Procedure, shortened: as §1
# AS120 = assay: as above; settings: P. falciparum in erythrocytes, SYBR Green DNA, 72 h; series mostly up to 28.7 µM
# Procedure, shortened: as §1
# ATS189 = assay: as above; settings: P. falciparum in erythrocytes, SYBR Green DNA, 72 h; series mostly up to 28.7 µM
# Procedure, shortened: as §1
# ATS95 = assay: as above; settings: P. falciparum in erythrocytes, SYBR Green DNA, 72 h; series mostly up to 28.7 µM
# Procedure, shortened: as §1
# C2A = assay: as above; settings: P. falciparum in erythrocytes, SYBR Green DNA, 72 h; series mostly up to 28.7 µM
# Procedure, shortened: as §1
# CP185 = assay: as above; settings: P. falciparum in erythrocytes, SYBR Green DNA, 72 h; series mostly up to 28.7 µM
# Procedure, shortened: as §1
# CP191 = assay: as above; settings: P. falciparum in erythrocytes, SYBR Green DNA, 72 h; series mostly up to 28.7 µM
# Procedure, shortened: as §1
# CP192 = assay: as above; settings: P. falciparum in erythrocytes, SYBR Green DNA, 72 h; series mostly up to 28.7 µM
# Procedure, shortened: as §1
# CP194 = assay: as above; settings: P. falciparum in erythrocytes, SYBR Green DNA, 72 h; series mostly up to 28.7 µM
# Procedure, shortened: as §1
# CP201 = assay: as above; settings: P. falciparum in erythrocytes, SYBR Green DNA, 72 h; series mostly up to 28.7 µM
# Procedure, shortened: as §1
# CP203 = assay: as above; settings: P. falciparum in erythrocytes, SYBR Green DNA, 72 h; series mostly up to 28.7 µM
# Procedure, shortened: as §1
# CP211 = assay: as above; settings: P. falciparum in erythrocytes, SYBR Green DNA, 72 h; series mostly up to 28.7 µM
# Procedure, shortened: as §1
# CP215 = assay: as above; settings: P. falciparum in erythrocytes, SYBR Green DNA, 72 h; series mostly up to 28.7 µM
# Procedure, shortened: as §1
# CP217 = assay: as above; settings: P. falciparum in erythrocytes, SYBR Green DNA, 72 h; series mostly up to 28.7 µM
# Procedure, shortened: as §1
# CP237 = assay: as above; settings: P. falciparum in erythrocytes, SYBR Green DNA, 72 h; series mostly up to 28.7 µM
# Procedure, shortened: as §1
# CP238 = assay: as above; settings: P. falciparum in erythrocytes, SYBR Green DNA, 72 h; series mostly up to 28.7 µM
# Procedure, shortened: as §1
# CP247 = assay: as above; settings: P. falciparum in erythrocytes, SYBR Green DNA, 72 h; series mostly up to 28.7 µM
# Procedure, shortened: as §1
# CP250 = assay: as above; settings: P. falciparum in erythrocytes, SYBR Green DNA, 72 h; series mostly up to 28.7 µM
# Procedure, shortened: as §1
# CP252 = assay: as above; settings: P. falciparum in erythrocytes, SYBR Green DNA, 72 h; series mostly up to 28.7 µM
# Procedure, shortened: as §1
# CP256 = assay: as above; settings: P. falciparum in erythrocytes, SYBR Green DNA, 72 h; series mostly up to 28.7 µM
# Procedure, shortened: as §1
structure (smiles),measurement,setting,value
C[N+](C)(C)CC(=O)[O-],Potency,[1],inactive
same,Potency,[2],inactive
same,outcome,[3],inactive
same,"activity change, negative = inhibition",[4]; at 57.5 µM (top of the series),3.78% (inactive)
same,max response,[4]; measured here: cell count channel max response,0.576%
same,max response,[4]; measured here: lipid channel max response,6.22%
same,Potency,[5],inactive
same,Potency,[6],inactive
same,Potency,[7],inactive
same,Potency,[8],inactive
same,Potency,[9],inactive
same,max response,[10],14.9% (inactive)
same,Potency,[11],inactive
same,Potency,[12],inactive
same,Potency,[13],inactive
same,Potency,[14],inactive
same,Potency,3D7,inactive
same,Potency,7G8,inactive
same,Potency,AA1029,inactive
same,Potency,AS120,inactive
same,Potency,ATS189,inactive
same,Potency,ATS95,inactive
same,Potency,C2A,inactive
same,Potency,CP185,inactive
same,Potency,CP191,inactive
same,Potency,CP192,inactive
same,Potency,CP194,inactive
same,Potency,CP201,inactive
same,Potency,CP203,inactive
same,Potency,CP211,inactive
same,Potency,CP215,inactive
same,Potency,CP217,inactive
same,Potency,CP237,inactive
same,Potency,CP238,inactive
same,Potency,CP247,inactive
same,Potency,CP250,inactive
same,Potency,CP252,inactive
same,Potency,CP256,inactive
